Source: PubChem BioAssay (NCI)
Compounds without any hit were thinned out: in the full panel of roughly 83,000, 20% have a hit.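 Step 1: grow cells in 96-well plates. Step 2: add test compound at a single concentration. Step 3: incubate 48 h. Step 4: record percent growth.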 Calls of active or inactive are those of the source. The calls were made as follows: active = growth percent below 10; inactive = the rest.

What was measured:
Test in all cases: NCI-60 one-dose screen, 48 h (100 = growth as untreated, 0 = no growth, -100 = all killed)
Conditions in all cases: 10 µM unless noted
RPMI-8226 leukemia = system: RPMI-8226 leukemia
OVCAR-8 ovarian = system: OVCAR-8 ovarian
OVCAR-5 ovarian = system: OVCAR-5 ovarian
OVCAR-4 ovarian = system: OVCAR-4 ovarian
SK-OV-3 ovarian = system: SK-OV-3 ovarian
IGROV1 ovarian = system: IGROV1 ovarian
OVCAR-3 ovarian = system: OVCAR-3 ovarian
NCI/ADR-RES ovarian = system: NCI/ADR-RES ovarian
T-47D breast = system: T-47D breast
BT-549 breast = system: BT-549 breast
MDA-MB-435 melanoma = system: MDA-MB-435 melanoma
SW-620 colon = system: SW-620 colon
MCF7 breast = system: MCF7 breast
HCT-116 colon = system: HCT-116 colon
HCC-2998 colon = system: HCC-2998 colon
KM12 colon = system: KM12 colon
HS 578T breast = system: HS 578T breast

Measured: growth

Nc1ccc2c(c1)C(=O)C(=O)c1c-2nc2ccccn12
inactive: RPMI-8226 leukemia 14.7% | SK-OV-3 ovarian 30.7% | NCI/ADR-RES ovarian 11.7% | HCC-2998 colon 19.4% | KM12 colon 20%
active: OVCAR-8 ovarian 8.18% | OVCAR-5 ovarian -47.4% | OVCAR-4 ovarian -95.4% | IGROV1 ovarian -40.3% | OVCAR-3 ovarian -19.8% | T-47D breast -53.5% | BT-549 breast -34.6% | MDA-MB-435 melanoma -87.3% | SW-620 colon 4.01% | MCF7 breast -54.7% | HCT-116 colon 1.3%

Cc1cccc(C)c1NCc1nnc(-c2ccc(O)cc2)o1
inactive: RPMI-8226 leukemia 95.5% | OVCAR-8 ovarian 107% | OVCAR-5 ovarian 95.5% | OVCAR-4 ovarian 99% | SK-OV-3 ovarian 114% | IGROV1 ovarian 99.9% | OVCAR-3 ovarian 99.4% | NCI/ADR-RES ovarian 96.8% | T-47D breast 91.5% | BT-549 breast 97.1% | MDA-MB-435 melanoma 99.1% | SW-620 colon 100% | MCF7 breast 90.6% | HCT-116 colon 102% | HCC-2998 colon 100% | KM12 colon 97%

CNS(=O)(=O)c1cccc(-c2ccc3c4c(n(C)c(=O)c3c2)-c2ccccc2C4=O)c1
inactive: RPMI-8226 leukemia 30.5% | OVCAR-8 ovarian 43.9% | OVCAR-5 ovarian 95.2% | OVCAR-4 ovarian 92.1% | SK-OV-3 ovarian 71.8% | IGROV1 ovarian 60.8% | OVCAR-3 ovarian 82.6% | HS 578T breast 94.5% | NCI/ADR-RES ovarian 70.7% | T-47D breast 47% | BT-549 breast 76.6% | SW-620 colon 46.4% | MCF7 breast 18.5% | HCT-116 colon 36.4% | HCC-2998 colon 90.6% | KM12 colon 40.7%

Fc1ccc(N/N=C/c2ccc(-n3cccn3)cc2)cc1
inactive: RPMI-8226 leukemia 97.7% | OVCAR-8 ovarian 101% | OVCAR-5 ovarian 112% | OVCAR-4 ovarian 95.6% | SK-OV-3 ovarian 84.6% | IGROV1 ovarian 78.3% | OVCAR-3 ovarian 93.6% | NCI/ADR-RES ovarian 87.6% | T-47D breast 86.1% | BT-549 breast 92.2% | MDA-MB-435 melanoma 95.2% | SW-620 colon 79.6% | MCF7 breast 77% | HCT-116 colon 91.9% | HCC-2998 colon 97.5% | KM12 colon 80.1%

N#Cc1ccc(N2Cc3cc(Cl)ccc3OC3=C2C(=O)N(Cc2ccccc2)C3=O)cc1
active: RPMI-8226 leukemia -23.3% | OVCAR-8 ovarian 4.56% | OVCAR-5 ovarian -5.13% | OVCAR-4 ovarian -7.68% | OVCAR-3 ovarian -82.1% | NCI/ADR-RES ovarian 6.99% | T-47D breast -60.1% | BT-549 breast -50.5% | SW-620 colon -75.8% | MCF7 breast -1.6% | HCT-116 colon -82.7%
inactive: SK-OV-3 ovarian 94.2% | IGROV1 ovarian 13% | HS 578T breast 38.1% | HCC-2998 colon 40.4% | KM12 colon 61.4%

CC1CCN(CCCCCOc2ccc3oc4ccccc4c(=O)c3c2)CC1
inactive: RPMI-8226 leukemia 60.1% | OVCAR-8 ovarian 81% | OVCAR-5 ovarian 88.4% | OVCAR-4 ovarian 77.3% | SK-OV-3 ovarian 93.9% | IGROV1 ovarian 68.9% | OVCAR-3 ovarian 87.6% | NCI/ADR-RES ovarian 78.3% | T-47D breast 67.6% | BT-549 breast 80.3% | MDA-MB-435 melanoma 79.9% | SW-620 colon 81.7% | MCF7 breast 68.3% | HCT-116 colon 52.7% | HCC-2998 colon 79.5% | KM12 colon 69.9%

Cc1cccc(NC(=O)c2sc3nc4c(cc3c2N)CN(Cc2ccccc2)CC4)c1C
inactive: RPMI-8226 leukemia 26.8% | OVCAR-8 ovarian 34.3% | OVCAR-5 ovarian 57.4% | OVCAR-4 ovarian 61.7% | SK-OV-3 ovarian 42.2% | IGROV1 ovarian 48.5% | NCI/ADR-RES ovarian 20.2% | T-47D breast 53% | BT-549 breast 54% | SW-620 colon 24.3% | MCF7 breast 22.4% | HCT-116 colon 29.2% | HCC-2998 colon 55.8% | KM12 colon 25.7%
active: OVCAR-3 ovarian -21.3% | MDA-MB-435 melanoma -25.2%

CCOC(=O)c1c(-c2ccc(O)cc2)c(C#N)c2c(C#N)c(N)nn2c1N
inactive: RPMI-8226 leukemia 38.7% | OVCAR-8 ovarian 70.8% | OVCAR-5 ovarian 89.3% | OVCAR-4 ovarian 81% | SK-OV-3 ovarian 75.5% | IGROV1 ovarian 52.3% | OVCAR-3 ovarian 66.3% | NCI/ADR-RES ovarian 95.9% | T-47D breast 28.2% | BT-549 breast 60.9% | SW-620 colon 42.6% | MCF7 breast 31.5% | HCT-116 colon 67.6% | HCC-2998 colon 80.9% | KM12 colon 47.5%
active: MDA-MB-435 melanoma 1.63%

O=C(O)c1cc(N=Nc2ccc(-c3ccc(N=Nc4c(S(=O)(=O)O)cc5ccc(Nc6ccccc6)cc5c4O)cc3)cc2)ccc1O
inactive: RPMI-8226 leukemia 104% | OVCAR-8 ovarian 107% | OVCAR-5 ovarian 109% | OVCAR-4 ovarian 102% | SK-OV-3 ovarian 98.4% | IGROV1 ovarian 100% | OVCAR-3 ovarian 103% | NCI/ADR-RES ovarian 104% | T-47D breast 89.1% | BT-549 breast 115% | MDA-MB-435 melanoma 106% | SW-620 colon 102% | MCF7 breast 92.3% | HCT-116 colon 105% | HCC-2998 colon 89.8% | KM12 colon 99.6%
